# USP17 block – blocks human USP17 ubiquitin-rhodamine cleavage | 47,000 tested, 6.5% active | inhibition, % at 50 µM | A8MUK1 | purified USP17, Ub-rhodamine cleavage fluorescence, 3 h | AID 1645855
# USP30 inh – blocks human USP30 ubiquitin-rhodamine cleavage; purified USP30, Ub-rhodamine cleavage fluorescence; 47,000 tested, 5.3% active; inhibition, % at 25 µM; AID 1645860
# USP8 block – inhibitors of human USP8 deubiquitinase. 47,000 tested, 4.2% active. inhibition, % at 20 µM. P40818. purified USP8, Ub-rhodamine cleavage fluorescence, 30 min
# USP28 block – blocks human USP28 ubiquitin-rhodamine cleavage. inhibition, % at 25 µM. purified USP28, Ub-rhodamine cleavage fluorescence, 30 min. Q96RU2. 47,000 tested, 3% active
# An asterisk follows results filed as active; i = inactive; . = no result given. Sampled rows, rich in hits. Any-hit rate of the full collection: about 13%. Cut-off read from the data, not from the text of the source: active = inhibition above about 30%; inactive = the rest.
SMILES,USP17 block,USP30 inh,USP8 block,USP28 block
COc1ccccc1CN1CCC2(CC1)CN(C(C)=O)Cc1ccccc1O2,-23.6,-25.8,-48.1,-7.0
Cc1cc(=O)n(C)c2c(O)c3c(cc12)c(C)cc(=O)n3C,77.2*,4.0,49.6*,69.5*
COc1cc2nc(NC(=O)c3ccc(F)cc3Cl)sc(=O)c2cc1OC,62.4*,92.3*,26.5,78.1*
COc1ccccc1C(=O)Nc1cc(-c2cccnc2)no1,14.7,17.6,17.1,17.6
CCCC(=O)Nc1cc(=O)[nH]c2nc(Cc3ccccc3)nn12,16.3,17.8,4.6,13.6
COC(=O)c1ccc(CN2CCN(c3cnn4c(C)nnc4c3)CC2)cc1,14.3,18.0,3.1,8.9
O=C(Cn1cc(S(=O)(=O)N2CCCCCC2)ccc1=O)Nc1cccc(F)c1,-0.7,-0.6,6.0,-7.5
O=C(Cn1c(=O)n(Cc2ccc3c(c2)OCO3)c(=O)c2ncccc21)c1ccccc1,6.3,53.8*,-6.9,14.9
O=C(Cc1ccc(F)cc1)N1CCC(Cc2nc(-c3cnccn3)no2)CC1,0.1,-4.4,3.2,-15.7
Cc1ccc(NC(=O)c2cnc3ccccc3n2)cc1Cl,1.6,-162.3,65.0*,-29.7
c1cnc(-c2n[nH]c(C3CCN(CC4CCCCC4)CC3)n2)cn1,-10.0,3.7,4.0,-5.0
COc1cccc(NC(=O)N2CCN(C3=CC4=NCC(C)N4C=N3)CC2)c1 (configuration not stated),-26.8,-7.3,-28.3,-6.4
Cc1ccc(CNC(=O)Cn2c(N3CCCCC3)nc(C)cc2=O)cc1,40.6*,35.9*,9.5,22.9
O=C(Cc1cccc(C(F)(F)F)c1)Nc1ccc(N2CCOCC2)cc1,1.5,-17.2,-35.8,-7.3
O=C(CS(=O)(=O)c1ccc(F)cc1)Nc1ccc(-c2nc3ccccc3s2)c(O)c1,36.5*,-8.6,-20.0,0.9
Cc1cccc(NC(=O)NCCc2nc(-c3ccccc3)n[nH]2)c1,-0.5,17.0,-0.6,8.6
N#Cc1cnn2c(-c3cccc(OCc4ccc(Cl)cc4Cl)c3)ccnc12,-7.7,-0.6,10.8,-2.0
COc1ccc(Nc2nnc(Cc3ccccc3)c(=O)[nH]2)cc1,12.1,16.2,24.7,-0.1
Cc1ccccc1OCCC(=O)Nc1cccc(S(=O)(=O)Nc2ccccc2Cl)c1,55.3*,25.6,14.7,28.8
O=C(NCc1ccc(F)cc1)C1CCN(C(=O)c2cc(-c3cccnc3)n[nH]2)CC1,-5.5,-0.3,-0.9,-6.5
CNC(=O)Cn1cnc2c(c(C)c(C)n2-c2ccc(Cl)cc2)c1=O,49.9*,-37.9,0.3,0.1
COc1ccc2ncc(S(=O)(=O)c3ccc(C)cc3)c(Nc3ccc(C)cc3)c2c1,8.9,12.3,11.7,2.2
Cc1ccccc1CS(=O)(=O)c1cn(CC(=O)N2CCCCCC2)c2ccccc12,-0.3,5.9,1.5,-0.3
CC(=O)N1CCCC(c2nc(N3CCOCC3)ncc2-c2cccnc2)C1 (configuration not stated),22.8,37.3*,7.5,23.6
Cc1ccc(CNC(=O)CCc2c(C)nc3c(c(C)nn3-c3ccc(C)cc3)c2C)cc1,20.9,23.6,34.3*,15.7
SMILES,USP17 block,USP30 inh,USP8 block,USP28 block
N#Cc1c(C(F)(F)F)cc(-c2ccccc2)nc1N1CCOCC1,30.2*,0.2,-5.2,-5.0
COc1ccc(S(=O)(=O)N(CC(=O)Nc2cccnc2)c2ccc(F)cc2)cc1OC,6.4,11.0,1.8,14.1
COc1ccc(S(=O)(=O)N2CCOC(c3ccccc3)C2)cc1F (configuration not stated),-1.9,-8.3,0.1,-4.6
Cc1nc2c(C)cccn2c(=O)c1Cc1nnc(SCC(=O)Nc2ccccc2)n1C,36.4*,32.7*,0.1,-3.7
COc1cccc(Cn2cccc(-c3nc(C)no3)c2=O)c1,1.1,.,0.7,.
CC1CCN(C(=O)CN2CCC3(CCC2=O)NC(=O)c2ccccc2N3)CC1 (configuration not stated),-0.2,-0.3,3.4,2.2
CCc1ccc(-n2nnc(C(=O)Nc3ccc(F)cc3)c2C)cc1,10.3,32.2*,21.5,14.9
COc1ccc(Cn2c(N3CCCCC3)nc3c2c(=O)n(C)c(=O)n3C)cc1,14.7,26.3,8.7,10.7
COc1ccc(-c2c(NC(=O)c3cccs3)n(C)c3ccccc3c2=O)cc1,14.6,13.3,18.2,7.1

# From PubChem
